Of roughly 7,900 targets only a part is listed; those with a hit were picked by preference. About 0.6% of all pairs of compound and target were hits. Unmarked numbers belong to inactive results.
Key:
Test in all cases: log2 fold change, soluble protein after heating vs DMSO (PISA); higher = thermal stabilisation; K562 cells, 10 uM, 30 min; active = over 0.2 and 3.5 SD of the protein, either way, in both replicates (recomputed)
[1] = compound: C1=CC=C(C=C1)[C@H](COC2=CC3=C(C=C2)NC(=O)N3)NC(=O)C4=CC=CN(C4=O)CC5=CC(=C(C=C5)F)F
In short: (§1)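 K562 cells (2×10^6 cells/mL) were treated with 10 μM compound for 30 min, and aliquots were heated for 3 min over 48°C-58°C. Pooled aliquots were extracted in PBS with 0.5% NP-40 at 4°C, and the supernatant after 21,000xg for 90 min was measured by TMTpro 16plex LC-MS/MS with channel sums equalised. Reported thermal stability, relative to control samples and from duplicates, is a log2 fold change.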

[2] = compound: CC1=C(SC2=C1C(=N[C@H](C3=NN=C(N32)C)CC(=O)N)C4=CC=C(C=C4)Cl)C
In short: as §1

[3] = compound: CC1=C2C(=CC=C1)N=C(N(C2=O)C3=CC=CC=C3C)CN4C=NC5=C(N=CN=C54)N
In short: as §1

[4] = compound: Cc1sc2c(c1C)C(c1ccc(Cl)cc1)=N[C@@H](CC(=O)OC(C)(C)C)c1nnc(C)n1-2
In short: as §1

[5] = compound: c1ccc([C@@H]2C[C@H]2NC2CCNCC2)cc1
In short: as §1

Sequence of UniProt Q12851 (Q12851 whole entry, looked up): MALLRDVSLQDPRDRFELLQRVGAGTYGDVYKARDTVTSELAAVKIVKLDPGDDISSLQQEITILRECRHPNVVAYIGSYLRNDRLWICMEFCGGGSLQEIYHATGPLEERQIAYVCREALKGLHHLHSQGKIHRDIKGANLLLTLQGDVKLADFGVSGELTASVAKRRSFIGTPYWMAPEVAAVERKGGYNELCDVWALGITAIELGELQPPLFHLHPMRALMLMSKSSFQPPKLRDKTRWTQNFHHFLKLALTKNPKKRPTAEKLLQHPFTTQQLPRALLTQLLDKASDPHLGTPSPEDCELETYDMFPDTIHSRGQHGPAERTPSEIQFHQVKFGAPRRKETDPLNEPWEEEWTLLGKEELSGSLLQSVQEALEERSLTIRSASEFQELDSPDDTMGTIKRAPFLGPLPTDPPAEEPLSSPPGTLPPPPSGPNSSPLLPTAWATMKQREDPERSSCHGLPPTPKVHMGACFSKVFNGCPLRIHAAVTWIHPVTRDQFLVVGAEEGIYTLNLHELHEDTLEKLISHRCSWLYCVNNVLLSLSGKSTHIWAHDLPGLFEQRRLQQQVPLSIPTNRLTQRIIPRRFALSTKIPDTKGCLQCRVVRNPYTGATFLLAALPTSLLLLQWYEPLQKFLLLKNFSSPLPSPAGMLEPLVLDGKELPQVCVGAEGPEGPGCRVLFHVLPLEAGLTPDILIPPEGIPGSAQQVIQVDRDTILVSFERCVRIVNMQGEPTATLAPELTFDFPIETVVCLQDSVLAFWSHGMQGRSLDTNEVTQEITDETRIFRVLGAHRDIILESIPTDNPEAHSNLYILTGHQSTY
Sequence of UniProt Q9Y2E5 (Q9Y2E5 whole entry, looked up): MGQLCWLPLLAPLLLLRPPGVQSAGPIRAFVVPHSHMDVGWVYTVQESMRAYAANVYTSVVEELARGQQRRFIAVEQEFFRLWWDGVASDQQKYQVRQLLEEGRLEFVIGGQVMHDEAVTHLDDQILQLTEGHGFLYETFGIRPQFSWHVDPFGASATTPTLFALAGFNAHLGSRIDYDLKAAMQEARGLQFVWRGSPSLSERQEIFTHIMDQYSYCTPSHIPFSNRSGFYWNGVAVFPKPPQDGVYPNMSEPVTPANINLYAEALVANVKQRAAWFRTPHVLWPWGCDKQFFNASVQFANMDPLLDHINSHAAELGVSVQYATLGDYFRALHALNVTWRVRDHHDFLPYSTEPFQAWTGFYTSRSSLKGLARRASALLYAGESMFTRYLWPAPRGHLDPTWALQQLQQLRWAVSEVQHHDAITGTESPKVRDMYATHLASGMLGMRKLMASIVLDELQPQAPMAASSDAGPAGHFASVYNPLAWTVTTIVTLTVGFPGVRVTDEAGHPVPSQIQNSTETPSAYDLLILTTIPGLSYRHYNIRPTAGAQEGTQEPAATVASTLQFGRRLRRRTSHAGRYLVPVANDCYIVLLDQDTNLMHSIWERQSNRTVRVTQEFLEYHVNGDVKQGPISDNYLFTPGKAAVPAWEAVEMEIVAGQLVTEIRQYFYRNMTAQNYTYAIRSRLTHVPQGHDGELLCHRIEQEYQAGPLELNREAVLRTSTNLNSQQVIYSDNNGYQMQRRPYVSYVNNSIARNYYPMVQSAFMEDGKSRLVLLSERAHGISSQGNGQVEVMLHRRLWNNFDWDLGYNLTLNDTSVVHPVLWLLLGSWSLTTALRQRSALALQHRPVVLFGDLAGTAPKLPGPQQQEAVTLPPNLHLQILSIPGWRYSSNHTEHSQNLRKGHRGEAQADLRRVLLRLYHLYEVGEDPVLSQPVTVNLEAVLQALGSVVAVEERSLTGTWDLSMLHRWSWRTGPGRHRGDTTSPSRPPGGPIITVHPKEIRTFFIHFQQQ
Sequence of UniProt Q9Y5V3 (Q9Y5V3 whole entry, looked up): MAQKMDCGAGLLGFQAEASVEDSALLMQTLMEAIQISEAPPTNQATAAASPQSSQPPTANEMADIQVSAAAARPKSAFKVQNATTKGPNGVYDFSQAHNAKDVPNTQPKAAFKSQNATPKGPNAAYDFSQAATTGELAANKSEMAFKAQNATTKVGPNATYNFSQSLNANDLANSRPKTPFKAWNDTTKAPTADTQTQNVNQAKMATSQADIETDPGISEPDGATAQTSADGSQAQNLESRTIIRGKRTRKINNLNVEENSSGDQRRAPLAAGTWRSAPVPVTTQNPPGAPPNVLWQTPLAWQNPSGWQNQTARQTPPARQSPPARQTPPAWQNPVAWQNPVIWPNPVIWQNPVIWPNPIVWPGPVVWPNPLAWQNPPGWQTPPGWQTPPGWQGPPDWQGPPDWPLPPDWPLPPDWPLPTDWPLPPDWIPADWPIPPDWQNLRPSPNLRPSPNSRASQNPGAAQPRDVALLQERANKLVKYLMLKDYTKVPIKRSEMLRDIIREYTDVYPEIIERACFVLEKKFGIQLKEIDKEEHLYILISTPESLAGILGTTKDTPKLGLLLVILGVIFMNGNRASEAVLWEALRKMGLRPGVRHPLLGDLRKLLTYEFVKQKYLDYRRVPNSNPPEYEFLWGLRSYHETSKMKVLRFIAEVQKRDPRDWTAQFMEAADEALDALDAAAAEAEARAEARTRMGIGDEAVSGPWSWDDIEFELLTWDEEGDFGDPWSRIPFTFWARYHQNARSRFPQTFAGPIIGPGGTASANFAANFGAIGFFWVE
Sequence of UniProt Q13422 (Q13422 whole entry, looked up): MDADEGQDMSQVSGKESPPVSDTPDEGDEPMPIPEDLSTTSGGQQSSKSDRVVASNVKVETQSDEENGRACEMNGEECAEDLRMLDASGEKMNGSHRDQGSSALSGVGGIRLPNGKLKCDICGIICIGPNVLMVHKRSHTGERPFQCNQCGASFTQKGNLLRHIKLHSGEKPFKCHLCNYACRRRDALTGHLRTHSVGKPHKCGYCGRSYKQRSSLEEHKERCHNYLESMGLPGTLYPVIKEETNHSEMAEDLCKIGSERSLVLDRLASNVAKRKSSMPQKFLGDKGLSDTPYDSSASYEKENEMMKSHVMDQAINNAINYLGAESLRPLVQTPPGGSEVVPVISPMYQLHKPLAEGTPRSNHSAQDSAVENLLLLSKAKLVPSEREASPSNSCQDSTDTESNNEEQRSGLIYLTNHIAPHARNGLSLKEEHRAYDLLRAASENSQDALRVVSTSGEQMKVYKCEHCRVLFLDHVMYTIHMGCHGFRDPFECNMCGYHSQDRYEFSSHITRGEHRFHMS
Sequence of UniProt O43318 (O43318 whole entry, looked up): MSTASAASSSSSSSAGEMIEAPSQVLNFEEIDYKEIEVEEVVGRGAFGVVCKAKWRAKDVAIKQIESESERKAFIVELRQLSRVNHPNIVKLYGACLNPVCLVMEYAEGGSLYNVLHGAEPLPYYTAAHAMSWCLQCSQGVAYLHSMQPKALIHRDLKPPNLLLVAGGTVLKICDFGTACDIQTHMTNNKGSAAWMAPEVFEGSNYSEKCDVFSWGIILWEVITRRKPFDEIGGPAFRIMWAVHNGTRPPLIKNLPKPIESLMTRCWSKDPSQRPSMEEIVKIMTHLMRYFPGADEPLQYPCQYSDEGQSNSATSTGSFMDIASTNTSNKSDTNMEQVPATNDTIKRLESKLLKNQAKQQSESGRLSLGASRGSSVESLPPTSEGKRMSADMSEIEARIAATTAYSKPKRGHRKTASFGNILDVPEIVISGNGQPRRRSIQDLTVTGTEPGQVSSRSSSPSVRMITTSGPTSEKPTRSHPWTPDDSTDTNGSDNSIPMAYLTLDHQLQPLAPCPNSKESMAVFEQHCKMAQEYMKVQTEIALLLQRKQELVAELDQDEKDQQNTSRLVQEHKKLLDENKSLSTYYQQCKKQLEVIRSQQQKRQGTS
Sequence of UniProt Q7L590 (Q7L590 whole entry, looked up): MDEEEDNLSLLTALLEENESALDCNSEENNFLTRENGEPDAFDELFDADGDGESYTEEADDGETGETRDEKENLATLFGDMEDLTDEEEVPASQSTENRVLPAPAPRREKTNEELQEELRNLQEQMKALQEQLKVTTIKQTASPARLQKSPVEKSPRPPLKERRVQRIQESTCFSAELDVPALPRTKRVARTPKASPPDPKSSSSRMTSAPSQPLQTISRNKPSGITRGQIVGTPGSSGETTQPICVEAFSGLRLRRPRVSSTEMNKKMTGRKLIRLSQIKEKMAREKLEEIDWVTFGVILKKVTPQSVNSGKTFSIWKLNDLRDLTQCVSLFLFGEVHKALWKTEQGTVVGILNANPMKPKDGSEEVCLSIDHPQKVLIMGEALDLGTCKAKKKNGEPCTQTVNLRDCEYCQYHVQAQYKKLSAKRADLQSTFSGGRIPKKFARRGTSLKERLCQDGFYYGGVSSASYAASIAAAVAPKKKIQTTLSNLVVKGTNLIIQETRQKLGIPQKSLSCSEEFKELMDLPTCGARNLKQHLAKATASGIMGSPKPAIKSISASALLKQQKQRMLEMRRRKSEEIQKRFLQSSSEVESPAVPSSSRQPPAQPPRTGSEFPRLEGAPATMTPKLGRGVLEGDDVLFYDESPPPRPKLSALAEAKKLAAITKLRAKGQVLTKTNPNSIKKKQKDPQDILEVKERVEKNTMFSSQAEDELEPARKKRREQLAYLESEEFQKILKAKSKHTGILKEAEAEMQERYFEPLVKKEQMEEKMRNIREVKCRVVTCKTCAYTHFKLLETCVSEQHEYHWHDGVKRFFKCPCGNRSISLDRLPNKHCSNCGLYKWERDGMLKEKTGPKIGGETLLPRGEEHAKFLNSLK
Sequence of UniProt O95568 (O95568 whole entry, looked up): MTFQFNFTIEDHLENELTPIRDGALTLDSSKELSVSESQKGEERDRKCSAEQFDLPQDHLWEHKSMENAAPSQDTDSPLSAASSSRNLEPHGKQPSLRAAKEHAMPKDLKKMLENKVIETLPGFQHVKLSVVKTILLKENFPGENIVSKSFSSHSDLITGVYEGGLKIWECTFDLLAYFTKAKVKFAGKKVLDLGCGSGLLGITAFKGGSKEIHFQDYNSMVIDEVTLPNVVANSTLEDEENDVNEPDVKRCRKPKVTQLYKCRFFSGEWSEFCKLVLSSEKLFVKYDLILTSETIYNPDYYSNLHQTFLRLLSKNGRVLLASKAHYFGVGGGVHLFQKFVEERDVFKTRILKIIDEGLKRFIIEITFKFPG

| Target | log2 fold change [1] | log2 fold change [2] | log2 fold change [3] | log2 fold change [4] | log2 fold change [5] |
| --- | --- | --- | --- | --- | --- |
| IKZF1 (UniProt Q13422) | -0.011 | 0.05 | 0.15 | -0.009 | 0.014 |
| IPO7 (UniProt O95373) | -0.082 | 0.031 | 0.069 | -0.025 | 0.003 |
| MARK3 (UniProt P27448) | -0.042 | 0.039 | 0.104 | 0.121 | 0.004 |
| MAPKAPK3 (UniProt Q16644) | -0.122 | 0.013 | 0.027 | -0.034 | -0.109 |
| MAP3K7 (UniProt O43318) | -0.085 | 0.005 | 0.11 | 0.061 | 0.023 |
| METTL18 (UniProt O95568) | 0 | -0.027 | 0.061 | -0.055 | 0.028 |
| KIF11 (UniProt P52732) | -0.044 | -0.011 | 0.074 | 0.092 | -0.027 |
| MED8 isoform 2 (UniProt Q96G25) | 0.011 | -0.053 | -0.381 (active) | – | 0.039 |
| INPP5B (UniProt P32019) | -0.067 | 0.056 | 0.024 | 0.086 | -0.035 |
| LUM (UniProt P51884) | – | -0.05 | 0.087 | 0.144 | 0.143 |
| MAML1 (UniProt Q92585) | – | 0.018 | 0.15 | – | 0.077 |
| MAGED1 isoform 2 (UniProt Q9Y5V3) | – | 0.031 | 0.148 | – | -0.01 |
| ITGA2B (UniProt P08514) | – | 0.022 | 0.112 | 0.029 | -0.043 |
| IP6K1 (UniProt Q92551) | 0.053 | 0.059 | – | 0.194 | -0.135 |
| ING5 (UniProt Q8WYH8) | – | 0.051 | – | 0.036 | -0.037 |
| MAP3K20 isoform 2 (UniProt Q9NYL2) | – | – | – | -0.033 | – |
| MED12 isoform 2 (UniProt Q93074) | -0.002 | – | – | -0.434 | – |
| IGFBP6 (UniProt P24592) | – | 0.018 | 0.011 | – | 0.01 |
| KIZ (UniProt Q2M2Z5) | – | -0.082 | – | – | 0.453 |
| INTS5 (UniProt Q6P9B9) | -0.091 | – | 0.052 | 0.065 | – |
| ITPRID2 (UniProt P28290) | – | – | 0.106 | – | – |
| IGFBP3 isoform 2 (UniProt P17936) | – | -0.081 | 0.034 | -0.083 | 0.057 |
| LRBA, A0A494BZW2 | 0.002 | 0.048 | – | 0.113 | 0.014 |
| KCNK5 (UniProt O95279) | -0.028 | 0.114 | – | – | -0.054 |

| Target | log2 fold change [1] | log2 fold change [2] | log2 fold change [3] | log2 fold change [4] | log2 fold change [5] |
| --- | --- | --- | --- | --- | --- |
| IKZF1 (UniProt R9R4D9) | – | 0.08 | – | 0.039 | -0.159 |
| IL10RB (UniProt Q08334) | -0.081 | – | -0.149 | 0.029 | – |
| KIF13A isoform 4 (UniProt Q9H1H9) | – | 0.031 | – | – | -0.367 |
| MCOLN3 (UniProt Q8TDD5) | -0.075 | – | – | 0.039 | – |
| LMNA isoform 2 (UniProt P02545) | – | – | – | -0.033 | – |
| LEPROT (UniProt O15243) | – | -0.022 | – | -0.235 | 0.112 |
| MCM10 (UniProt Q7L590) | -0.04 | – | 0.204 | 0.032 | – |
| MAPRE3 isoform 2 (UniProt Q9UPY8) | – | 0.033 | – | 0.279 | 0.017 |
| LRRFIP1 isoform 4 (UniProt Q32MZ4) | – | -0.204 | – | – | 0.009 |
| MAP4K2 (UniProt Q12851) | -0.08 | 0.063 | – | -0.057 | 0 |
| KIF1B isoform 3 (UniProt O60333) | – | – | -0.246 | – | – |
| MED17 (UniProt Q9NVC6) | – | -0.031 | 0.038 | 0.032 | -0.011 |
| MFAP3 (UniProt P55082) | 0.007 | – | 0.25 | -0.155 | – |
| MAN2B2 (UniProt Q9Y2E5) | 0.097 | – | 0.096 | 0.074 | – |
| MAP4K4 isoform 6 (UniProt O95819) | – | 0.177 | 0.049 | -0.037 | 0.076 |
| LSR isoform 3 (UniProt Q86X29) | – | -0.073 | – | -0.067 | -0.101 |
| MAPK11 (UniProt Q15759) | – | – | – | -0.014 | – |
| MAP2K5 (UniProt Q13163) | – | 0.053 | – | – | -0.034 |
| LYN isoform 2 (UniProt P07948) | – | 0.018 | -0.097 | – | 0.033 |
| MFSD12 isoform 3 (UniProt Q6NUT3) | – | 0.026 | – | -0.129 | 0.135 |
| LSR (UniProt M0QZL9) | – | – | 0.054 | – | – |
| MGRN1 isoform 2 (UniProt O60291) | -0.088 | -0.004 | – | 0.036 | 0.086 |
| MELK (UniProt Q14680) | 0.044 | -0.057 | – | 0.197 | -0.057 |
| LRRCC1 (UniProt Q9C099) | – | – | – | 0.046 | – |

Reference: the supplement of paper PMC10849652
